Screening data from PubChem.
Pf growth 96h: Primary qHTS for delayed death inhibitors of the malarial parasite plastid, 96 hour incubation; Potency, µM (titrated, usually from 28.7 µM), hits mostly inhibitors; P. falciparum luciferase reporter growth, 96 h; 320,000 tested, 6.9% active
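96 h incubation, 37 C, 5% CO2, of luciferase-reporter P. falciparum-infected RBCs (2% hematocrit, 0.05% parasitemia final) with test compounds; endpoint luminescence.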
HCV inhibitor: qHTS Assay for Inhibitors of Hepatitis C Virus (HCV) | Huh7.5.1 HCVcc-Cre infection, luciferase reporter, 44 h | Potency, µM (highest dose often 41.8 µM), hits mostly inhibitors | 340,000 tested, 3.4% active
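After 44 h co-culture of compound, cells and HCVcc-Cre (~0.5 moi), substrate is added for 15 min at room temperature and luciferase measured over 15 sec. Cells were seeded at 1,000/well and pre-cultured 4 h.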
Cycloheximide cs: Cycloheximide Counterscreen for Small Molecule Inhibitors of Shiga Toxin; cell reporter, cycloheximide protein synthesis inhibition counterscreen; 300,000 tested, 12% active; max response, %; in the data active = max response mostly above about 13%, no sharp cut-off; inactive = mostly below about 14%; also: read at 38.3 µM for the half of the compounds with a filed dose
Shiga inhibitor: A qHTS for Small Molecule Inhibitors of Shiga Toxin | 290,000 tested, 9.2% active | Vero cells, Shiga toxin protein synthesis inhibition reporter | AID 2315, 2010 | inhibition, % at 38.7 µM; in the data active = inhibition mostly above about 28%, no sharp cut-off; inactive = mostly below about 43%
AMA1 RON2 block: qHTS for Inhibitors of AMA1-RON; Towards Development of Antimalarial Drug Lead: Primary Screen; AlphaScreen AMA1-biotinylated RON2 peptide binding; Potency, µM (series often up to 58.2 µM), actives largely listed as inhibitors; 360,000 tested, 0.2% active; AID 720542, 2013; Plasmodium falciparum AMA1 (3D7) - RON2 peptide interaction; also: nearly all actives have a fitted effect of over 45% in size
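AMA1 (3D7) with his tag at 25 nM final met compounds first, then biotinylated RON2 peptide at 25 nM; detection used donor plus acceptor beads, 10 µg/mL apiece, read by AlphaScreen after 30 min at room temperature.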
Pf growth 48h: Primary qHTS for delayed death inhibitors of the malarial parasite plastid, 48 hour incubation; P. falciparum luciferase growth in erythrocytes, 48 h; Potency, µM (top dose mostly 28.7 µM), hits mostly inhibitors; 310,000 tested, 5.9% active
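Luciferase-expressing P. falciparum in infected erythrocytes (2% hematocrit, 0.1% parasitemia final) in RPMI 1640/0.5% Albumax were exposed to compound for 48 hours at 37 C, 5% CO2; growth read as luminescence.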
A number is an active result; i = inactive; ? = inconclusive; nt = no result shown; [ ] = dose if it differs, or a comment. In the library only some 21% were active in any assay of this set; here they are far more common. Unless noted, calls follow the shape of the dose curve; as a rule, active = well fitted curve in the direction sought with a large enough effect; inconclusive = small, poorly fitted or top-dose-only effect, or another doubt; inactive = no such curve, though single readings can be large; an effect the other way counts as inactive or inconclusive.

SMILES | Pf growth 96h | HCV inhibitor | Cycloheximide cs | Shiga inhibitor | AMA1 RON2 block | Pf growth 48h
Cn1c(N)c(C(=O)COC(=O)CNC(=O)c2ccccc2F)c(=O)n(C)c1=O | nt | i | nt | nt | i | nt
COc1cccc(C(=O)Nc2cccc(OC(C)=O)c2)c1 | i | i | 45 | 52 | i | i
C=CCC[C@H](Cc1ccc(F)cc1)C(=O)O[C@H](CNC(=O)[C@@H](CC=C)CC(=O)N(CCO)Cc1ccccc1)c1ccccc1 | nt | ? | nt | nt | i | nt
CCOC(=O)N1CCC(NC(=O)c2ccc3c(c2)N(CC)CCS3)CC1 | nt | ? | nt | nt | i | nt
O=C(NC1CCCC1)C(C1CC1)n1c(-c2ccccn2)nc2ccccc21 (configuration not stated) | nt | nt | nt | nt | i | nt
CCc1ccc(C(=O)/C=C/Nc2ccc(S(=O)(=O)Nc3onc(C)c3C)cc2)cc1 | i | i | 50 | 92 | i[11.6 µM] | i
Cc1nnc(SCC(=O)Nc2ccc3c(c2)OCO3)o1 | 13µM | i | i | i | i | i
COc1cccc(N2CCN(c3ncnc4c3[nH]c3ccccc34)CC2C)c1 (configuration not stated) | ? | 10µM | i | i | nt | 8.3µM
Cc1nc2cc3sc(C)nc3cc2s1 | ? | i | 33 | 73 | i | i
Cc1ccc(NC(=O)CSc2nc(=O)n(CCN(C)C)c3c2CCCC3)cc1Cl | ? | ? | nt | nt | i | ?
CC(=O)c1ccc(N2CCCC2)c(F)c1 | nt | i | 17 | 81 | nt | i
CC1=CC[C@@]23CCCN2C(=O)CCC[C@H]3C1 | nt | i | i | i | i | nt
CCOc1ccc(S(=O)(=O)N2CCCCC2)cc1NS(=O)(=O)c1cccs1 | ? | i | nt | nt | i | ?
COc1ccc(C2C(C(C)=O)=C(O)C(=O)N2c2ccc(Br)cn2)cc1 (configuration not stated) | 4.1µM | i | i | i | i | ?
CCOC(=O)N=S(N)(=O)c1ccccc1 (configuration not stated) | 10µM | i | i | i | i | i
CC(=O)Nc1ccc(-c2csc(NC(=O)C3CC(=O)N(c4ccc5c(c4)OCCO5)C3)n2)cc1 (configuration not stated) | ? | ? | i | i | i | ?
O=Cc1cn(CCOc2ccccc2F)c2ccccc12 | ? | i | 25 | 49 | i | i
COc1ccc(CN(C)C(=O)CCN=C2NS(=O)(=O)c3ccccc32)c(OC)c1 | i | ? | nt | nt | i | ?
COc1cc2[nH]c(=O)n(CCCC(=O)N3CC=C(c4ccccc4)CC3)c(=O)c2cc1OC | i | i | i | i | i | ?
CCCCOCCCNC(=O)C[C@@H]1C[C@@]2(C(=O)OC)CCCCC=C2N(Cc2cccc3ccccc23)C1=O | nt | nt | nt | nt | i | nt
Cc1cc(C(=O)Nc2ccccc2)c2ccccc2n1 | 13µM | i | i | i | i | i
CC(C)Cc1ccc(C(C)C(=O)Nc2ncccn2)cc1 (configuration not stated) | i | i | i | i | i | i
COc1ccc(Cl)cc1NC(=S)NCc1ccc(S(N)(=O)=O)cc1 | 12µM | ? | i | i | i[2.32 µM] | i
CCC(Sc1nc2ncccc2[nH]1)C(=O)NCCc1ccccc1 (configuration not stated) | i | i | i | i | i | i
Cc1cccc(NC(=O)CSCc2nc3c(nnn3Cc3ccc(F)cc3)c(=O)[nH]2)c1C | i | i | i | i | i | i
SMILES | Pf growth 96h | HCV inhibitor | Cycloheximide cs | Shiga inhibitor | AMA1 RON2 block | Pf growth 48h
CCOc1ccc(S(=O)(=O)NCCCn2ccnc2)cc1 | i | i | i | i | i | i
COc1ccc2[nH]c(O)c(N=NC(=O)Cc3cccs3)c2c1 | i | i | 27 | 39 | i | i
O=C1COc2ccc(S(=O)(=O)N3CCN(c4cccc(Cl)c4)CC3)cc2N1 | 13µM | i | i | i | i | i
O=[N+]([O-])c1ccc(C(O)C[n+]2ccccc2)cc1 (configuration not stated) | 7.4µM | i | i | nt | i | i
O=C(OCC#CCSc1nnc(-c2cccc3ccccc23)o1)c1ccco1 | i | i | i | i | i | i
O=C(Nc1ccccc1F)c1ccc(C(=O)c2ccccc2)cc1 | i | i | 29 | 75 | i | i
COc1ccccc1N(Cc1ccccc1)S(=O)(=O)c1cccc(C(=O)Nc2ccc(C(C)=O)cc2)c1 | 3.7µM | i | 46 | 44 | i | ?
Cc1onc(-c2ccccc2)c1C(=O)OCC(=O)N1CCCCC1 | nt | nt | nt | nt | i | nt
Cc1cc(OCC(=O)N(C)Cc2ccccc2)ccc1Br | ? | ? | 34 | 56 | i | i
COc1ccc(/C(C)=N/NC(=O)CNC(=O)c2cccnc2)cc1 | ? | i | i | i | i | nt
N#CC1c2ccccc2-c2ccccc2N1C(=O)c1ccccc1 (configuration not stated) | nt | nt | nt | nt | i | nt
C[C@H](CO)N1C[C@H](C)[C@@H](CN(C)Cc2ccccc2)Oc2c(NC(=O)c3ccncc3)cccc2C1=O | nt | ? | nt | nt | i | nt
Cc1cc(C(=O)Nc2nc3ccc(Cl)cc3s2)nn1C | i | i | 24 | 92 | i | i
CCOC(=O)N1CC=C2C(C#N)=C(N)C(C#N)(C#N)[C@H](c3ccccc3OCC)[C@H]2C1 | nt | i | i | i | i | i
COc1cccc(C(=O)Nc2ccc(C(F)(F)F)n(C)c2=O)c1 | i | i | 35 | 50 | i | i
COc1ccc(C(=O)N2CCC3(CC2)NCCc2[nH]cnc23)cc1 | i | i | i | i | i | i
O=C(Nc1ccccc1)Nc1cnccn1 | i | i | i | 24 | i | i
CC(=O)OCC(CO)OC(C)=O (stereo not drawn) (tested in a mixture with another compound) | nt | nt | i | i | nt | nt
COc1ccc(C)cc1S(=O)(=O)N1CCN(C(=O)c2ncoc2-c2ccc(C)cc2)CC1 | i | i | i | i | i | i
Cc1ccc(C(=O)NC(=S)NCC(=O)c2ccccc2)cc1 | i | i | 17.1 | i | i | i
Cc1nn(-c2ccccc2)c(Cl)c1/C=N/NC(=O)c1ccnn1C | i | i | 34 | 107 | i | i
CCc1nc(-c2cc3ccc(C)cc3[nH]c2=O)no1 | ? | i | 17 | i | i | i
CCC(C)NC(=O)c1cn(C)c(=O)c2cc(OC)c(OC)cc12 (configuration not stated) | 9.3µM | ? | i | i | i | i
Cc1ccc([N+](=O)[O-])cc1S(=O)(=O)n1ccnc1C | i | i | i | i | i | 5.2µM
O=C(NCC1CCCO1)c1nc2c(nnn2Cc2ccccc2Cl)c(=O)[nH]1 (configuration not stated) | 13.1µM | i | i | i | i | i
CCOc1ncccc1C(=O)Nc1cc(S(=O)(=O)N2CCCCC2)ccc1Cl | 0.83µM | i | nt | nt | i | ?
COC(=O)N(C)c1nc2ccccc2s1 | i | i | 36 | i | i | i
O=C(NC(=S)NCc1ccccc1)c1cccs1 | i | i | i | i | i | i
Cc1ccc(-n2nc3c(c2NC(=O)c2ccc(F)c(F)c2)CS(=O)(=O)C3)cc1 | ? | i | i | i | i | i
